Compounds with a hit are over-represented: about 4.8% of the library has one in this group of screens.
tim23-1 inh = growth inhibitors of tim23-1 mutant yeast, primary screen, luminescence, uHTS. 330,000 tested, 1.3% active. S. cerevisiae tim23-1 growth, BacTiter-Glo luminescence, 24 h. inhibition, % at 20 µM;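 active means growth inhibition of the mutant yeast at or above 50%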;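 further: temperature-sensitive mutant grown at 25 °C; plate controls were DMSO-treated mutant yeast for no effect and medium wells lacking yeast for full effect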
SKKanGAS inh = S. pyogenes SKKanGAS growth inhibitors in kanamycin, primary screen, streptokinase expression inhibitor project, SKKanGAS strain, BacTiter-Glo luminescence; inhibition, % at 7.5 µM; 6 h; 300,000 tested, 1.3% active;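 active means mean replicate score, as percent of positive control median, at least 50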;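 further: strain carries kanamycin resistance gene driven by streptokinase promoter and grows in 40 µg/ml kanamycin; loss of luminescence reflects streptokinase promoter inhibition or plain growth inhibition; 0% = median of DMSO wells and 100% = positive control at its reference dose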
PfHsp90 set2 = growth inhibition of PfHsp90-expressing yeast, primary screen, antimalarial PfHsp90 inhibitor project, S. cerevisiae, BacTiter-Glo luminescence, single point, set 2; inhibition, % at 9.4 µM; BacTiter-Glo ATP, 48 h; yeast lacking PDR1 and PDR3 efflux regulators; AID 504621, 2011; 310,000 tested, 0.32% active;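 active means every replicate shows inhibition above about 80%, whatever the replicate mean, limit read from the data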;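 further: 0% = DMSO neutral controls and 100% = 20 µM radicicol positive controls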
TIM10 inh = growth inhibitors of isogenic TIM10 control yeast, primary screen, counter-screen for tim10-1 yeast inhibitor project, luminescence, uHTS; 330,000 tested, 1.4% active; AID 463195, 2010; inhibition, % at 10 µM; S. cerevisiae TIM10 strain growth, BacTiter-Glo luminescence, 24 h;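 active means inhibition of 40% or more at the single tested concentration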;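 further: wild-type TIM10 isogenic control strain grown at permissive 25 °C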
tim10-1 inh = growth inhibitors of tim10-1 mutant yeast, primary screen, luminescence, uHTS; 330,000 tested, 2.2% active; inhibition, % at 20 µM; AID 463190, 2010; S. cerevisiae tim10-1 ts strain growth, BacTiter-Glo, 24 h;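 active means inhibition of at least 40%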;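 further: mutant grown at 25 °C; 0% = DMSO wells with yeast and 100% = wells holding no yeast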
NALP1 inh = NALP1 inflammasome inhibitors in reconstituted yeast, colorimetric, S. cerevisiae, triplicate retest | S. cerevisiae NALP1/ASC/caspase-1 growth, X-gal OD620, 72 h | inhibition, % at 10 µM | 280,000 tested, 0.61% active | AID 2071, 2009; in the data active means inhibition mostly above about 24%, no sharp cut-off; inactive means mostly below about 32%
tim10-1 confirm = growth inhibitors of tim10-1 mutant yeast, confirmation, single concentration, luminescence, S. cerevisiae; S. cerevisiae tim10-1 ts strain growth, BacTiter-Glo, 24 h; AID 463213, 2010; inhibition, % at 20 µM; 7,400 tested, 56% active; shares compounds with tim10-1 inh;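 active means inhibition of yeast growth at or above a set limit in either of two repeat tests at 20 µM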;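 further: tim10-1 mutant grown at permissive 25 °C to find synthetic lethal compounds; 0% = DMSO yeast wells and 100% = medium wells without yeast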
* = called active by the depositor; ? = inconclusive; nt = no result shown.

SMILES	tim23-1 inh	SKKanGAS inh	PfHsp90 set2	TIM10 inh	tim10-1 inh	NALP1 inh	tim10-1 confirm
Cc1csc(NC(=O)c2ccc(C)c(S(=O)(=O)N3CCOCC3)c2)n1	12.1	0.6	nt	18.7	41.2*	7.5	14.9
NNC(=O)c1cccc(COc2ccccc2Br)c1	43.2	-4.3	4.7	39.5	41.2*	-9.9	16.5
O=C(Nc1ccc(F)cc1)Nn1cnnc1	-1.1	-15.6	10.9	-5.8	10.1	7.0	nt
O=S(=O)(c1ccc(NC(=S)Nc2ccccc2)cc1)N1CCOCC1	25.9	7.5	-19.0	4.3	13.9	22.7	nt
COc1ccc(N2CC(C(=O)Nc3ccc(F)cc3F)CC2=O)cc1 (stereo not given)	3.6	-5.9	10.4	-19.8	8.4	nt	nt
O=C(O)c1ccc2c(c1)C(=O)N(CCc1c[nH]c3ccccc13)C2=O	8.5	6.1	9.3	10.7	97.9*	-4.8	-11.1
CCNc1nnc(CSc2nc3ccccc3s2)s1	44.9	0.9	15.9	30.7	44.4*	2.1	38.8*
CC(C)(C)OC(=O)N/N=C/c1cccn1-c1ccc([N+](=O)[O-])cc1	24.2	-1.7	11.8	17.4	19.3	13.9	nt
Cc1ccc(C(C(=O)NCc2ccccc2)N(C(=O)c2csnn2)c2cccc3ccccc23)o1 (stereo not given)	24.7	-0.6	-4.0	15.3	37.9	nt	nt
COc1cccc(N=C2CC(C)(C)CC(=O)/C2=C(/O)c2ccccc2)c1	38.4	10.7	-22.9	12.9	42.5*	11.1	23.3
CCN(CC)S(=O)(=O)c1cccc(-c2n[nH]c(=S)n2/N=C/c2ccc(OC(F)F)cc2)c1	26.8	39.4	-22.2	29.0	38.1	12.9	nt
N#Cc1c(-c2ccccc2)cc(C2CC2)nc1N	19.1	-7.9	-35.1	9.9	41.8*	-10.5	12.6
NNC(=O)c1cccc(COc2ccc3c(c2)CCC3)c1	47.6	10.3	1.7	25.3	46.9*	35.3	19.2
COc1cc2c(cc1NC(=O)CSc1ccccc1)oc1ccccc12	9.7	-14.4	5.3	13.6	12.6	20.3	nt
O=Cc1ccc(OC(=O)c2cc(Cl)nc3ccccc23)cc1	27.1	11.5	-1.2	14.3	44.4*	35.2	21.4
CCCOc1cccc(-c2cc(-c3n[nH]c(=S)n3CC)c3ccccc3n2)c1	38.3	17.6	-2.7	39.1	43.4*	-2.0	32.2*
Cc1nc2cc(NS(=O)(=O)c3c(C)c(C)cc(C)c3C)ccc2s1	28.7	9.8	10.6	30.1	41.9*	-77.7	32.9*
O=C(c1ccco1)N1CCN(c2ccc(F)cc2)CC1	8.4	-3.8	1.4	3.5	-9.5	-2.6	nt
CCOc1ccc(NC(=S)Nc2ccc(OCc3ccccc3)cc2)cc1	3.3	2.6	11.8	4.9	10.4	-7.3	nt
COCCCNC(=S)N1CCN(c2nc(-c3ccccc3)cs2)CC1	35.7	4.6	-25.5	5.8	40.0*	-2.6	13.4
Cc1cc(C)c2c(ccc3ccccc32)n1	nt	nt	7.0	nt	nt	nt	nt
O=[N+]([O-])c1ccc(C(O)C(CO)NC(=S)Nc2ccccc2)cc1 (stereo not given)	6.3	21.2	-9.5	1.9	-10.0	-53.7	nt
Cc1csc(=O)n1CCC(=O)OCc1nnc(-c2ccccc2Cl)o1	28.7	nt	-15.0	1.3	9.7	nt	nt
CSc1nc2ccc(NC(=O)c3ccccn3)cc2s1	10.5	1.7	17.9	10.9	2.2	10.3	nt
COC(=O)c1ccccc1NC(=O)CC#N	-5.5	-7.7	11.5	8.7	11.7	20.2	nt
SMILES	tim23-1 inh	SKKanGAS inh	PfHsp90 set2	TIM10 inh	tim10-1 inh	NALP1 inh	tim10-1 confirm
CCCCCc1ccc(OCCCC[n+]2ccccc2)c(CCCCC)c1	-23.6	?	38.2	-295.3	42.5*	7.7	32.3*
Cc1nn(-c2nnc(NC3CCCCC3)nn2)c(C)c1Br	36.5	5.6	-7.8	22.4	45.2*	13.1	34.5*
CCOC(=O)CSc1cc(-c2ccccc2)nc2ncnn12	35.9	-13.6	9.0	33.6	43.7*	nt	34.5*
Cc1cc(Nc2cccc(F)c2)nc(-c2ccccc2O)n1	32.5	2.2	-85.1	36.9	42.6*	-3.4	43.2*
O=C(NC(=S)Nn1cnc2c(cnn2-c2ccccc2)c1=O)c1ccc(Cl)cc1	13.6	6.3	3.6	24.9	27.8	8.8	nt
Cc1ccc2nc(CSc3nnc(-c4ccco4)n3-c3ccccc3)cc(=O)n2c1	14.0	0.0	11.6	3.1	11.2	nt	nt
CC1CCN(S(=O)(=O)c2ccc(C(=O)Nc3nnc(C4CC4)o3)cc2)CC1	37.6	17.3	nt	19.6	41.4*	-12.5	9.9
Cc1nc2ccccc2c2oc(C(=O)N3CCC(C)CC3)cc12	34.1	5.2	-5.3	-3.6	46.2*	-4.6	-27.9
c1csc(-c2nc(NCC3CCCO3)c3ccccc3n2)c1 (stereo not given)	34.6	-4.9	-1.4	19.4	22.9	5.1	nt
CN(C)C(=O)COC(=O)c1ccccc1OCC(=O)Nc1ccc(SC(F)F)cc1	13.4	-6.3	-2.6	-19.9	0.3	16.3	nt
O=S(=O)(NCCc1ccccn1)c1cccs1	7.7	4.3	34.1	2.5	-8.8	16.8	nt
COc1ccc(C(=O)/C=C2\Sc3ccccc3N2C)cc1	39.6	-8.4	9.6	11.4	13.2	7.1	nt
CCC(C)OC(=O)C[N+](C)(C)CCOC1CC2CCC1(C)C2(C)C (stereo not given)	9.6	6.4	-10.4	2.5	41.2*	14.3	-4.5
Cc1ccc(-c2csc3nnc(SCC(=O)NCc4ccc5c(c4)OCO5)n23)cc1	34.6	-3.0	-7.0	31.3	38.0	9.1	nt
NNc1nc(Nc2ccccc2)nc(Nc2ccccc2)n1	43.3	52.3*	14.1	24.7	50.5*	-7.3	42.3*
CCOc1ccc2nc(Cl)c(/C=C/C(=O)c3ccco3)cc2c1	41.0	15.9	nt	37.2	34.5	11.3	nt
Cc1cc2[nH]c3c4ccccc4nc(C)c3c2cc1C	nt	nt	23.6	nt	nt	nt	nt
Cc1ccc(SCC(=O)OCC(=O)N(C)CC(=O)Nc2ccccc2Cl)cc1	4.8	13.2	5.4	3.0	10.9	nt	nt
COc1cnc(-c2ccccn2)nc1Sc1ccccc1Cl	46.0	-4.5	nt	18.5	46.6*	-13.1	33.8*
Cc1ccc2c(c1)c1c(n2C)-c2[nH]ncc2CC1	24.0	13.8	nt	6.2	54.9*	6.2	-27.1
Cc1ccccc1CNC(=O)CCC(=O)N1CCOc2ccc(Cl)cc21	25.3	-4.6	16.6	5.0	19.2	-4.1	nt
